Reference: PubChem BioAssay AID1259418 (Broad Institute, 2018)
About 840 (25%) of roughly 3,400 compounds were called active. Another 11% or so got no clear call; they are omitted.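 Rule for the calls: active = fitted half-maximal concentration of signal decrease at or below twice the sample's top tested concentration; inconclusive = flat curve between -70 and -30 percent, or poor fit; inactive = flat within 30 percent, signal rise, or potency above limit.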 These entries were drawn from the full list. Measured potencies and affinities stand elsewhere.

Test: inhibitors of Toxoplasma growth in IFN-γ-primed HeLa – cell-based, ME49Luc, luciferase, 72 h, dose response (AID 1259418)
Conditions: T. gondii ME49Luc in IFN-y HeLa, stronger effect = lower value, -100% = high-dose IFN-γ control wells; at 19.5 µM unless noted

| SMILES | max activity |
| --- | --- |
| Cc1ccc(NC(=O)COc2nc(C)nc3ccccc23)c(Cl)c1 | 15.5% [at 0.68 µM] (inactive) |
| COc1cc(OC)cc(-c2noc(-c3nnn(Cc4nc(-c5cccc(C)c5)oc4C)c3C)n2)c1 | -7.99% [at 0.16 µM] (inactive) |
| Cc1ccc(NC(=O)Nc2ccc(-c3nc(-c4ccc(C)cc4)co3)cc2)cc1 | 24% [at 5 µM] (inactive) |
| CCc1cccc(-n2nnc(C(=O)N3CCC(N4CCCCC4)CC3)c2-c2cccnc2)c1 | 25.9% [at 0.68 µM] (inactive) |
| COCC(=O)N1CCC2(CC1)CC1(CCN(CC(C)C)CC1)C(=O)N2C | 34.4% (inactive) |
| O=C1CC(c2ccncc2)C2(CCN(Cc3nccs3)CC2)N1 (stereo not given) | 22.8% (inactive) |
| CCS(=O)(=O)N1CC[C@H]2[C@@H]1CCN2Cc1cnn(C)c1 | 27.1% (inactive) |
| COc1ccc(-c2nc(Nc3cc(Cl)c(OC)cc3OC)c3ccccc3n2)cc1 | 18.3% (inactive) |
| COc1ccc(-c2nc(Nc3ccc(OC)c(Cl)c3)c3ccccc3n2)cc1 | 16.4% [at 2.6 µM] (inactive) |
| Cc1ccc(S(=O)(=O)N2CCC3(CC2)OC(C(=O)N(C)C)Cn2ccnc23)cc1 (stereo not given) | 40.3% (inactive) |
| COc1ccccc1NC(=O)N1C[C@@H]2N[C@H](C1)C2c1ccc(/C=C/c2ccccc2)cc1 (stereo not given in full) | -98% (inactive) |
| N#Cc1cccc(-c2ccc(C3[C@@H]4CN(C(=O)c5ccc6c(c5)OCO6)C[C@H]3N4)cc2)c1 (stereo not given in full) | 17.9% (inactive) |
| O=C(CN1CCOCC1)N1C[C@@H]2N[C@H](C1)C2c1ccc(/C=C/c2ccccc2)cc1 (stereo not given in full) | 41.5% [at 10 µM] (inactive) |
| O=C(C1CC1)N1C[C@@H]2N[C@H](C1)C2c1ccc(/C=C/c2ccccc2)cc1 (stereo not given in full) | 92.7% [at 0.08 µM] (inactive) |
| O=C(Nc1ccccc1F)N1C[C@@H]2N[C@H](C1)C2c1ccc(/C=C/c2ccccc2)cc1 (stereo not given in full) | 85.7% [at 1.2 µM] (inactive) |
| O=C(Nc1ccc2c(c1)OCO2)N1C[C@@H]2N[C@H](C1)C2c1ccc(C=Cc2ccccc2)cc1 (stereo not given in full) | 116% [at 1.2 µM] (inactive) |
| N#Cc1ccc(-c2ccc([C@@H]3[C@H]4CNC[C@@H]3N4Cc3ccc4c(c3)OCO4)cc2)cc1 | 28.6% [at 10 µM] (inactive) |
| Cc1cccc(N2CCN(C(=O)c3ccc(-c4csc(C5CC5)n4)cc3)CC2C)c1 (stereo not given) | 40.1% (inactive) |
| CCN1C(=O)CCc2cc(NC(=O)c3ccc(Br)o3)ccc21 | 15.9% [at 10 µM] (inactive) |
| Cc1ccc(-c2coc(-c3ccc(NC(=O)Nc4ccccc4Br)cc3)n2)cc1 | -10.7% [at 10 µM] (inactive) |
| CCc1ccccc1NC(=O)CN1CCC2(CC1)N=C(c1cccc(Cl)c1)C(=O)N2 | 9.92% (inactive) |
| Cn1c(=O)c(C(=O)NCc2ccccc2Cl)cc2cccnc21 | 196% (inactive) |
| Cc1ccccc1N(Cc1nc(-c2ccc(OC(C)C)cc2)oc1C)S(=O)(=O)c1cccs1 | 4.55% (inactive) |
| Cc1ccccc1N(Cc1nc(-c2cccc(Cl)c2)oc1C)S(=O)(=O)c1cccs1 | -9.43% [at 5 µM] (inactive) |
| CCOc1ccc(-c2nc(CN(c3ccccc3OCC)S(=O)(=O)c3cccs3)c(C)o2)cc1 | 6.64% (inactive) |

| SMILES | max activity |
| --- | --- |
| CCOc1ccc(-c2nc(CN(c3ccccc3C)S(=O)(=O)c3cccs3)c(C)o2)cc1OC | -13.1% [at 0.16 µM] (inactive) |
| CCOC(=O)CSC1=Nc2ccccc2C2=NC(CC(=O)NCc3ccco3)C(=O)N12 (stereo not given) | 21.4% [at 1.35 µM] (inactive) |
| COc1ccc(C(=O)Nc2ccc(-c3nc(-c4cc(C)ccc4C)co3)cc2)cc1 | 9.17% (inactive) |
| COc1ccccc1C(=O)N1CCC2(CC1)Nc1ccc(C)c(C)c1-n1cccc12 | -7.27% [at 1.35 µM] (inactive) |
| CN1CCC(N2CCN(c3ncccc3-c3nnc(-c4ccc(Cl)cc4)o3)CC2)CC1 | 4.69% (inactive) |
| Cc1ccc(NC(=O)Nc2ccc(-c3nc(-c4ccccc4)co3)cc2)cc1Cl | 9.34% (inactive) |
| CCOc1ccc(NC(=O)COc2nc(C)nc3ccccc23)cc1 | 30.4% [at 10 µM] (inactive) |
| Cc1ccc2c(c1C)-n1cccc1C1(CCN(C(=O)COc3ccc(F)cc3)CC1)N2 | -9.55% [at 0.16 µM] (inactive) |
| Cc1ccc(-c2coc(-c3ccc(NC(=O)CC4CCCCC4)cc3)n2)cc1 | -15.2% (inactive) |
| COc1ccccc1N(Cc1nc(-c2ccccc2)oc1C)S(=O)(=O)c1cccs1 | -5.51% [at 0.68 µM] (inactive) |
| CCOc1ccccc1N(Cc1nc(-c2cccc(Cl)c2)oc1C)S(=O)(=O)c1cccs1 | 6.9% (inactive) |
| CCOc1ccccc1N(Cc1nc(-c2cccc(C)c2)oc1C)S(=O)(=O)c1cccs1 | 10.6% (inactive) |
| COc1ccccc1N(Cc1nc(-c2ccc(OC(C)C)cc2)oc1C)S(=O)(=O)c1cccs1 | -8.76% [at 0.35 µM] (inactive) |
| O=C(O)CN1C[C@H]2c3ccccc3C(OCC3CC3)[C@@H]2C1 (stereo not given in full) | 42.3% (inactive) |
| CCc1ccc2c(c1)cc(S(=O)(=O)c1ccccc1)c(=O)n2CC(=O)NC1CCCC1 | 14.3% [at 0.16 µM] (inactive) |
| COc1ccc(-c2nc(Nc3ccc(C)c(F)c3)c3ccccc3n2)cc1 | 17.7% [at 2.6 µM] (inactive) |
| O=C(Cn1cccc1-c1nc(-c2ccccc2)cs1)N1CCC2(CC1)OCCO2 | -15.4% [at 2.6 µM] (inactive) |
| COc1ccccc1N(Cc1nc(-c2ccccc2)oc1C)S(=O)(=O)c1ccccc1C | 9.45% [at 5 µM] (inactive) |
| Cc1csc([C@H]2C[C@H]3CCN(C(=O)c4cnccn4)C[C@@H]3O2)n1 | 48.1% (inactive) |
| COc1ccc(-c2nc(C)c(-c3ccc(SCc4ccc(C(F)(F)F)cc4)nn3)s2)cc1 | 8.72% [at 2.6 µM] (inactive) |
| CCCCC(=O)N1CCC2(CC1)Nc1cc(OC)ccc1-n1cccc12 | 14.1% [at 2.6 µM] (inactive) |
| Cc1ccc(-c2nc(CN3CCN(C(=O)Nc4ccccc4Cl)CC3)c(C)o2)cc1 | 16.4% [at 2.6 µM] (inactive) |
| CCOC(=O)CSC1=Nc2ccccc2C2=NC(CC(=O)NCCc3ccccc3)C(=O)N12 (stereo not given) | 64.6% (inactive) |
| O=C(CC1N=C2c3ccccc3N=C(SCc3ccc(Cl)cc3)N2C1=O)NCc1ccc(F)cc1 (stereo not given) | 15% (inactive) |
| O=C(CC1N=C2c3ccccc3N=C(SCc3cccc(Cl)c3)N2C1=O)NCc1ccc(F)cc1 (stereo not given) | 30.2% (inactive) |

| SMILES | max activity |
| --- | --- |
| O=C(CC1N=C2c3ccccc3N=C(SCc3ccccc3Cl)N2C1=O)NCc1ccccc1 (stereo not given) | 12.8% [at 2.6 µM] (inactive) |
| O=C(CC1N=C2c3ccccc3N=C(SCc3ccccc3Cl)N2C1=O)NCc1ccc(F)cc1 (stereo not given) | -7.22% [at 0.16 µM] (inactive) |
| O=C(CC1N=C2c3ccccc3N=C(SCc3cccc(Cl)c3)N2C1=O)NCc1ccc2c(c1)OCO2 (stereo not given) | 19.4% [at 10 µM] (inactive) |
| COc1ccccc1-c1nc(Cn2nnc(-c3nc(-c4ccc(Cl)cc4)no3)c2C)c(C)o1 | 9.29% (inactive) |
| COc1ccc(C(=O)Nc2ccc(-c3nc(-c4ccc(C)cc4)co3)cc2)cc1OC | 61.6% [at 10 µM] (inactive) |
| COC(=O)c1ccc(NC(=O)Nc2ccc(-c3nc(-c4ccc(C)cc4C)co3)cc2)cc1 | 12.9% [at 0.68 µM] (inactive) |
| CN(C)c1cccc(C(=O)N2CSC[C@@H]2C(=O)NCCc2csc(-c3ccccc3)n2)c1 | 9.09% [at 0.16 µM] (inactive) |
| CCOC(=O)c1ccc(NC(=O)CN2CCC3(CC2)N=C(c2ccccc2)C(=O)N3)cc1 | 23.6% (inactive) |
| COc1ccc(-c2nc(CN(c3ccc(OC)cc3)S(=O)(=O)c3ccccc3C)c(C)o2)cc1 | 2.45% (inactive) |
| Cc1oc(-c2ccccc2)nc1Cn1nnc(-c2nc(-c3ccc(OC(C)C)cc3)no2)c1C | -7.48% [at 5 µM] (inactive) |
| CCc1nc(OCC(=O)Nc2ccccc2Br)c2ccccc2n1 | 18.5% [at 0.68 µM] (inactive) |
| O=C(NCCc1csc(-c2ccccc2)n1)[C@H]1CSCN1S(=O)(=O)c1ccccc1F | 11.9% [at 0.16 µM] (inactive) |
| O=C(Nc1ccccc1)[C@@H]1[C@@H](CO)[C@@H]2Cn3c(ccc(C4=CCCCC4)c3=O)[C@@H]2N1Cc1cocn1 | 31.9% (inactive) |
| Cc1cccc(-c2noc(-c3nnn(Cc4nc(-c5cccc(C)c5)oc4C)c3C)n2)c1 | 17.9% (inactive) |
| Cc1ccc(-c2coc(-c3ccc(NC(=O)NCCc4ccccc4)cc3)n2)c(C)c1 | 27.7% [at 0.35 µM] (inactive) |
| Cc1ccc(NC(=O)CN2CCC3(CC2)N=C(c2cccc(F)c2)C(=O)N3)cc1C | -21.1% (inactive) |
| CCOc1ccc(NC(=O)N2CCN(Cc3nc(-c4ccccc4C)oc3C)CC2)cc1 | -9.52% (inactive) |
| Cc1nc(OCC(=O)Nc2ccc(C(C)C)cc2)c2ccccc2n1 | 15.7% [at 1.35 µM] (inactive) |
| CC(C)CCNC(=O)CC1Nc2c3ccccc3nc(=S)n2C1=O (stereo not given) | 41.3% (inactive) |
| CCOc1ccccc1NC(=O)CN1CCC2(CC1)N=C(c1cccc(Cl)c1)C(=O)N2 | 5.75% (inactive) |
| COc1ccccc1-c1nc(Cn2nnc(-c3nc(-c4cccc(F)c4)no3)c2C)c(C)o1 | -3.46% [at 1.35 µM] (inactive) |
| Cc1ccc(-c2nc(Cn3nnc(-c4nc(-c5cccc(C)c5)no4)c3C)c(C)o2)cc1 | -13% [at 5 µM] (inactive) |
| CCCNC(=O)N1CCc2nc(-c3ccc(OC)cc3)sc2C1 | 12.7% [at 10 µM] (inactive) |
| O=C(NC1CCCCC1)N1C[C@@H]2N[C@H](C1)C2c1ccc(-c2ccc(F)cc2)cc1 (stereo not given in full) | 23.1% [at 10 µM] (inactive) |
| Cc1ccccc1-c1ccc(C2[C@@H]3CN(C(=O)C4CCOCC4)C[C@H]2N3)cc1 (stereo not given in full) | 20.5% (inactive) |
